Assay in all cases: PBM binding z-score (relative to random genomic background probes); higher = stronger binding; sequences stand for … in GC…GCGATTGACAGCGTAGAATGAAGG
The test system of assay [1] is FXR:RXRa (NR concentration 270 nM, RXRa partner concentration 90 nM). The gist of the method: (§1)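 Binding buffer was PBS pH 7.4 with 2% milk, 0.02% Triton X-100, 1 mM DTT, 0.2 mg/mL BSA and 0.4 mg/ml salmon testes DNA. In it, ligand-free nuclear receptor dimers were incubated 1 h on custom Agilent 4×180K protein-binding microarrays carrying double-stranded probes. Antibodies against each partner (one per run) detected binding, and z-scores were calculated against random background probes after regression normalization of scanned fluorescence.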

Assay [2] relates to LXRa:RXRa (NR concentration 270 nM, RXRa partner concentration 90 nM). In outline:
as §1

Assay [3] relates to LXRa homodimer (NR concentration 270 nM). The gist of the method: as §1
The test system of assay [4] is LXRb:RXRa (NR concentration 270 nM, RXRa partner concentration 90 nM). The gist of the method: as §1
The test system of assay [5] is LXRb homodimer (NR concentration 270 nM). In outline:
as §1

Assay [6] relates to PPARa:RXRa (NR concentration 270 nM, RXRa partner concentration 90 nM). The gist of the method:
as §1

The subject of assay [7] is PPARg:RXRa (NR concentration 180 nM, RXRa partner concentration 90 nM). In outline:
as §1

Assay [8] has as its system PPARg:RXRa 270nM:90nM, anti-RXR (NR concentration 270 nM, RXRa partner concentration 90 nM). In outline: as §1
The subject of assay [9] is PPARg:RXRa 30nM:10nM, anti-RXR (NR concentration 30 nM, RXRa partner concentration 10 nM). In outline: as §1
Assay [10] deals with PPARg:RXRa 90nM:30nM, anti-RXR (NR concentration 90 nM, RXRa partner concentration 30 nM). The gist of the method:
as §1

In assay [11] the test system is PPARg:RXRa DBDmut IVT, anti-RXR (DBD mutation: RXRa K156A/R161A, NR concentration 270 nM, RXRa partner concentration 90 nM). The gist of the method: as §1
The test system of assay [12] is PPARg:RXRa IVT, anti-PPARg (NR concentration 270 nM, RXRa partner concentration 90 nM). In outline:
as §1

Assay [13] has as its system PPARg DBDmut:RXRa IVT, anti-PPARg (DBD mutation: PPARg1 K132A/R137A, NR concentration 270 nM, RXRa partner concentration 90 nM). In outline: as §1
The subject of assay [14] is PPARg DBDmut IVT, anti-PPARg (DBD mutation: PPARg1 K132A/R137A, NR concentration 270 nM). The gist of the method: as §1
The test system of assay [15] is PPARg homodimer (NR concentration 180 nM). The gist of the method:
as §1

For assay [16], the system named is PXR:RXRa (NR concentration 270 nM, RXRa partner concentration 90 nM). In outline:
as §1

Assay [17] concerns PXR homodimer (NR concentration 270 nM). In outline: as §1
Assay [18] concerns RARa:RXR (NR concentration 270 nM, RXRa partner concentration 90 nM). The gist of the method: as §1
The subject of assay [19] is RARa homodimer (NR concentration 270 nM). The gist of the method: as §1
The test system of assay [20] is RARb:RXRa (NR concentration 270 nM, RXRa partner concentration 90 nM). The gist of the method: as §1

Take CGAACTAGGTCATTGAAAGGACAGTGAATAGTAA: the PBM binding z-score in assay [1] turned out to be 3.97; in assay [2], 2.81; in assay [3] it was 0.177; in assay [4], 1.84; in assay [5] it was 0.134; in assay [6], 4.42. In addition, the PBM binding z-score in assay [7] stood at 7.82; in [8], 6.43; in assay [9], 4.13; in [10], 5.83; in assay [11] it was 8.01; in [12], 8.24. The PBM binding z-score in assay [13] was found to be 2.22; in [14] it was 2.02; in assay [15], 3.92; in assay [16] it was 2.1; in [17], 0.391; in assay [18], 4.04. Besides, the PBM binding z-score is 1.01 in assay [19] and 4.1 in assay [20].

In the case of GGAACGAGGGCAAATTTGATAGCATCTGTCGACG, the PBM binding z-score in assay [1] was 0.712; in assay [2] it was 0.506; in [3] it was -0.407; in [4], 0.682; in assay [5], 0.0825; in assay [6] it was 1.51. For the same sequence, the PBM binding z-score is 1.19 in [7]; 1.13 in assay [8]; -0.00323 in [9]; 0.82 in [10]; 3.93 in assay [11]; 2.76 in assay [12]. For the same sequence, the PBM binding z-score in [13] was 0.00863; in [14] it was -0.28; in [15], 0.201; in assay [16] it was 0.608; in assay [17] it was 0.0405; in [18], 0.115. For the same sequence, the PBM binding z-score was 0.0323 in assay [19] and 2.19 in assay [20].

Regarding GCATATAGGTAATACTAGGTGAAAGTCCGATTGT, the PBM binding z-score in assay [1] was 0.715; in assay [2] it was 2.49; in assay [3] it was 0.179; in assay [4], 0.49; in assay [5], -0.275; in assay [6], 2.06. For the same sequence, the PBM binding z-score was 2.22 in assay [7]; 2.48 in assay [8]; 1.09 in assay [9]; 2.43 in assay [10]; 4.82 in [11]; 4.2 in assay [12]. The PBM binding z-score amounted to 0.862 in [13]; 0.925 in assay [14]; 0.614 in [15]; 0.155 in [16]; 0.151 in [17]; 1.1 in assay [18]. The PBM binding z-score in assay [19] came out at 0.695; in assay [20] it was 0.113.

Consider ATCGAAATGTCGAGGTGAGTATAGAGAAAGGGAA, for which the PBM binding z-score in [1] is 0.0498; in [2], -0.124; in assay [3], -0.716; in [4], -0.253; in assay [5] it was -0.363; in [6], 0.204. Besides, the PBM binding z-score in assay [7] was 0.315; in assay [8] it was 0.0336; in assay [9], 0.162; in assay [10], 0.363; in [11] it was -0.755; in assay [12], 0.414. Besides, the PBM binding z-score was 0.309 in assay [13]; 0.489 in assay [14]; -0.704 in [15]; -0.204 in [16]; -0.513 in [17]; 0.129 in assay [18]. Besides, the results for the PBM binding z-score in assay [19] and in assay [20] were -0.696 and 0.538, respectively.

Turning to CCTTACGGGTCACTCCAGGTTATAGCCTCGGAGT, the PBM binding z-score in assay [1] is 4.87; in assay [2], 7.57; in assay [3], 1.87; in [4], 5.01; in assay [5] it was 0.105; in assay [6], 4.56. Moreover, the PBM binding z-score was found to be 3.61 in assay [7]; 3.83 in assay [8]; 1.17 in assay [9]; 2.46 in assay [10]; 2.45 in [11]; 3.8 in assay [12]. For the same sequence, the PBM binding z-score in assay [13] is -1.39; in assay [14], -0.526; in assay [15], 1.18; in assay [16], 4.66; in [17], 0.0423; in assay [18] it was 3.43. Also, the PBM binding z-score in assay [19] was 0.55; in [20], 3.64.

For the sequence CGAACTAGGTCAGAACAGGACAGTGATGGATGAT, the PBM binding z-score is 1.29 in assay [1]; 0.678 in assay [2]; 0.233 in assay [3]; 0.327 in assay [4]; -0.482 in [5]; 2.91 in assay [6]. Besides, the PBM binding z-score turned out to be 5.11 in assay [7]; 4.36 in assay [8]; 2 in assay [9]; 3.37 in [10]; 6.82 in assay [11]; 7.04 in [12]. Besides, the PBM binding z-score came out at 3.7 in assay [13]; 2.44 in assay [14]; 1.38 in assay [15]; 0.583 in assay [16]; 0.0168 in assay [17]; 1.39 in assay [18]. The PBM binding z-score was determined as 0.336 in assay [19] and 2.66 in [20].

Turning to CCAACTAGGTCACAGAGGTCAAAGTCCGTGCGTA, the PBM binding z-score in assay [1] was found to be 7.03; in assay [2] it was 6.68; in assay [3], 7.62; in [4], 6.53; in [5], 2.14; in [6], 6.53. The PBM binding z-score in assay [7] came out at 9.3; in assay [8] it was 7.99; in assay [9] it was 5.85; in [10], 7.48; in assay [11] it was 8.13; in [12], 8.5. Besides, the PBM binding z-score in assay [13] was 1.22; in [14], 2.03; in assay [15] it was 5.09; in [16], 6.64; in assay [17] it was 11.9; in assay [18] it was 7.08. Also, the PBM binding z-score in assay [19] was 2.03; in assay [20], 5.31.

The record behind these values is the supplement of paper PMC6555819.
